The assay can be described thus: chemical genetic growth profiling, strain panel (AID 1159580).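 Also: tested at 20 µM; growth read once vehicle control cultures reached saturation at 30 °C; 1 = growth at the plate median or of vehicle wells; lower values mean less growth of the strain.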 As to conditions: S. cerevisiae deletion strains, growth OD.
Where [1] appears, read: locus YAL013W, strain DEP1, stronger effect = lower value.
Where [2] appears, read: locus YMR263W, strain SAP30, stronger effect = lower value.
[3] abbreviates: locus YPL241C, strain CIN2, stronger effect = lower value.

This is an account of results in PubChem BioAssay AID1159580 (chemical genetic matrix, 2015).

Out of some 5,500 compounds screened, about 2,000 (36%) were called active. Roughly 18% stayed inconclusive and do not appear here. The list shows a part of the results. Unmarked numbers belong to inactive results. Rule as the data show it: active = normalized growth mostly below about 0.91 (no sharp cut-off); inconclusive = no clear call, values can overlap the other calls; inactive = mostly above about 0.92.

As for `CCCCCCN(CCCCCC)C(=O)Cc1c(-c2ccc(F)cc2)[nH]c2ccccc12`, the normalized growth was 1.03 under setting [1]; 1.03 (locus YAL040C, strain CLN3, stronger effect = lower value); 1 (locus YCL061C, strain MRC1 (second series), stronger effect = lower value); 1.01 (locus YDR363W, strain ESC2, stronger effect = lower value); 1.02 (locus YER002W, strain NOP16, stronger effect = lower value); 1.04 (locus YGR229C, strain SMI1, stronger effect = lower value). Further, the normalized growth under setting [2] is 1; the normalized growth (locus YMR307W, strain GAS1, stronger effect = lower value) is 0.996; the normalized growth (locus YNL128W, strain TEP1, stronger effect = lower value) is 1.12 [resistant] (active); the normalized growth (locus YNL175C, strain NOP13, stronger effect = lower value) was 1.15 [resistant] (active); the normalized growth (locus YNL224C, strain SQS1, stronger effect = lower value) was 1.07; the normalized growth (locus YOR083W, strain WHI5 (second series), stronger effect = lower value) is 1.12. Further, under setting [3], the normalized growth is 1.

For the molecule `Cc1nc(N)ncc1Sc1ccccc1`, the normalized growth under setting [1] is 0.995; the normalized growth (locus YBR229C, strain ROT2, stronger effect = lower value) is 0.989; the normalized growth (locus YCL061C, strain MRC1, stronger effect = lower value) was 0.963; the normalized growth (locus YDL101C, strain DUN1, stronger effect = lower value) was 0.98; the normalized growth (locus YDR150W, strain NUM1, stronger effect = lower value) was 1; the normalized growth (locus YEL061C, strain CIN8, stronger effect = lower value) is 0.977. The normalized growth runs as follows: (locus YGR078C, strain PAC10, stronger effect = lower value) 0.986; (locus YHR030C, strain SLT2, stronger effect = lower value) 0.899; (locus YHR087W, strain rtc3, stronger effect = lower value) 0.996; (locus YJL187C, strain SWE1, stronger effect = lower value) 0.981; (locus YJR043C, strain POL32, stronger effect = lower value) 0.991; (locus YJR075W, strain HOC1, stronger effect = lower value) 0.934. In addition, the normalized growth is 0.758 (active) (locus YLR039C, strain RIC1, stronger effect = lower value); 0.987 (locus YLR058C, strain SHM2 (second series), stronger effect = lower value); 1.01 (locus YLR085C, strain ARP6, stronger effect = lower value); 0.822 (locus YLR262C, strain YPT6, stronger effect = lower value); 0.964 (locus YML094W, strain GIM5, stronger effect = lower value); 0.99 (locus YMR219W, strain ESC1, stronger effect = lower value). For the same molecule, the normalized growth was 0.966 under setting [2]; 0.961 (locus YNL153C, strain GIM3, stronger effect = lower value); 0.961 (locus YNL298W, strain CLA4 (second series), stronger effect = lower value); 0.982 (locus YNL322C, strain KRE1, stronger effect = lower value); 0.963 (locus YNR030W, strain Alg12, stronger effect = lower value); 0.911 (locus YOL006C, strain TOP1, stronger effect = lower value). The normalized growth is, setting by setting: (locus YPL055C, strain LGE1, stronger effect = lower value) 0.928; under setting [3], 1.04; (locus YPR135W, strain CTF4, stronger effect = lower value) 0.907.
